High-throughput results (PubChem BioAssay)
An excerpt weighted towards active compounds, which were near 8.3% of everything screened.
Chronic BCR inh = chronic active BCR signaling inhibition; ABC-DLBCL IkBa-CBG/CBR reporter, luminescence ratio, 4 h; 340,000 tested, 0.05% active; Potency, µM (series often up to 46.1 µM), without a hit: at the top dose activity change, negative = inhibition, actives largely listed as inhibitors; active = well fitted inhibition curve with a large enough effect in the signal ratio, with a control signal flat, not every such curve was filed as active; inconclusive = small, poorly fitted or top-dose-only effect, or effect the other way, or a change in a side signal; the % refers to the signal ratio;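 note: potency is the fitted concentration of half-maximal effect; plate controls were basal doxycycline-induced cells for no effect and cells given 10 µM MG132 for full effect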
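TMD8 ABC-DLBCL cells carrying doxycycline-inducible green luciferase fused to IkappaBalpha plus unfused red luciferase were exposed to compounds (up to 46 uM) for 4 hrs at 37C. Activity came from the overlap-corrected green/red luminescence ratio.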
RORgamma inh = inhibitors of mouse ROR gamma transcriptional activity; Potency, µM (series often up to 53.6 µM), for the others: top-dose activity change, negative = inhibition, usual class: inhibitors; AID 2551; Drosophila S2 Gal4-RORgamma UAS-luciferase reporter, 20 h; 310,000 tested, 5.4% active; P51450; note: potency is the fitted concentration of half-maximal effect; % is set by controls: 0 for no effect and ±100 for the full control effect; nearly all actives have a fitted effect of over 60% in size
Target sequence (P51450 whole entry, looked up, the tested form may be a part): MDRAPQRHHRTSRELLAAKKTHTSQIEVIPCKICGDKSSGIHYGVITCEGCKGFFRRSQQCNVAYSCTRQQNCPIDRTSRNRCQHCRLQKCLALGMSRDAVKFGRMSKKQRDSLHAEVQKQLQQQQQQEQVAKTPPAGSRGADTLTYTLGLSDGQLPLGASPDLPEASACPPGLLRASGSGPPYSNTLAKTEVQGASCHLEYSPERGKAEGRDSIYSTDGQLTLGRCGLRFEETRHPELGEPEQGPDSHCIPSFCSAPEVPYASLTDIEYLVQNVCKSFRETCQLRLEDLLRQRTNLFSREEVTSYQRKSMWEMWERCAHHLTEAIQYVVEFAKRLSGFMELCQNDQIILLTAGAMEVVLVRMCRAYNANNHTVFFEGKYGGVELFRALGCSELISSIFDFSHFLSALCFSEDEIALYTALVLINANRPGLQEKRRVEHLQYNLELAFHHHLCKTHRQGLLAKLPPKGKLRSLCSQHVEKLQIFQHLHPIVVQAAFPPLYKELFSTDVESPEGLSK
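Schneider cells (Drosophila), stable Gal4 DBD–ROR gamma + UAS-luc; 1 hr cmpd preincubation; Cu2+ induction 700 uM final; 20 hr ambient; luminescence.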
Gal4-VP16 FLuc = Gal4-VP16 reporter inhibition counter-screen | Drosophila S2 Gal4-VP16 UAS-luciferase, luminescence, 20 h | Potency, µM (series often up to 53.6 µM), for inactives: top-dose activity, negative = inhibition, usual class: inhibitors | 310,000 tested, 3.5% active | AID 2546;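 note: Gal4-VP16 expression switched on by copper sulfate through the metallothionein promoter; potency is the fitted concentration of half-maximal effect; % is set by controls: 0 for no effect and ±100 for the full control effect; nearly all actives have a fitted effect of over 50% in size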
SW480 rereplic = induces DNA re-replication in SW480 colon adenocarcinoma cells | SW480 DNA re-replication, Hoechst DNA content imaging, 48 h | Potency, µM (top dose mostly 46.1 µM), inactives show at the top dose re-replication activation, hits mostly activators | 340,000 tested, 1.8% active | AID 624297; note: potency is the fitted concentration of half-maximal effect; % of control where 0% means no effect; nearly all actives have a fitted effect of over 55% in size
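Image-based read-out: total Hoechst fluorescence of nuclei (405 nm excitation, 500-530 nm emission), with hits raising the fraction of high-intensity nuclei. SW480 colon cells incubated 48 hr with compounds at 37 C.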
Giardia killer = Giardia lamblia killing | Giardia lamblia trophozoite viability | activity change, % at 7.66 µM, hits read low | 340,000 tested, 0.15% active | AID 540267; in the data active = activity change below about -80%; inconclusive = between about -30% and that limit;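 note: parasites exposed to compound for two days anaerobically before the ATP read; % is set by controls: 0 for no effect and ±100 for the full control effect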
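Giardia lamblia trophozoites (100 cells/well) were incubated with compounds for 48 h at 37 deg C under anaerobic conditions. Viability was read as ATP content by one-step luminescence after 15-30 min at room temperature.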
MCF10A rereplic = induces DNA re-replication in MCF 10a normal breast cells | AID 624296 | MCF 10A DNA re-replication, Hoechst nuclear intensity, 48 h | 350,000 tested, 2.9% active | Potency, µM (top dose mostly 46.1 µM), for inactives: at the top dose activity, positive = re-replication, actives largely listed as activators; note: potency is the fitted concentration of half-maximal effect; % of control where 0% means no effect; nearly all actives have a fitted effect of over 50% in size
Starred values were filed as active, the others as inactive; ? = inconclusive; . = no result given; ! = not active in a repeat; [ ] = remark or other dose. Unless noted, calls come from the whole dose curve; as a rule, active = well fitted curve in the direction sought with a large enough effect; inconclusive = small, poorly fitted or top-dose-only effect, or another doubt; inactive = no such curve, though single readings can be large; an effect the other way counts as inactive or inconclusive.

SMILES	Chronic BCR inh	RORgamma inh	Gal4-VP16 FLuc	SW480 rereplic	Giardia killer	MCF10A rereplic
COc1ccc(CC(=O)N2N=C(C)CC2(O)C(F)(F)F)cc1OC (centres undefined)	1.3%	?	?	-3.7%	-8.0	0.6%
CCC1=NN(C(=O)C(=O)Nc2ccc(OC)cc2)C(O)(C(F)(F)F)C1 (centres undefined)	1.5%	?	-22.4%	-0.7%	-5.3	-4.6%
CCc1oc2ccccc2c1C(=O)CCN1CCCCC1	?	-14.6%	-25.4%	11.5%	4.9	9.2µM*
COc1cc(/C=C/C(=O)OCC(=O)NCc2ccc(F)cc2)ccc1O	?	.	.	8.2µM*	5.2	14.6µM*
CCOc1ccc(/C=N/n2cc(-c3ccccc3)[nH]c2=S)cc1	?	1.26µM*	?	12.3%	-11.9	-0.3%
COc1ccccc1/C=C/C=N/n1c(C2CCCCC2)n[nH]c1=S	-1.5%	1.41µM*	2.51µM*	1.1%	-1.2	?
Cc1csc(NC(=O)C2COc3ccccc3O2)n1 (centres undefined)	?	14.1µM*	11.2µM*	-2.7%	-14.5	-0.2%
CCC(C)(C)C(=O)Nc1cc([N+](=O)[O-])ccc1Cl	-3.9%	-10.7%	-1.7%	-0.2%	-5.3	22.0%
COc1ccc(C(=O)/C=C/c2ccc(OC)c(O)c2)c(F)c1	?	10µM*	?	?	-1.1	?
CC(=O)N1CCC2(CC1)CN(c1cccc(-c3ccccc3)c1)C2	.	20.1%	12.6µM*	.	.	.
Cc1ccc(C)c(OCCCC(C)(C)C(=O)O)c1	?	-5.4%	20µM*!	0.6%	-5.3	-2.5%
Cc1cccc(NC(=O)Nc2ccccn2)c1C	-0.4%	22.0%	?	6.8%	7.4	7.8%
N=C1/C(=C/c2cccn2-c2ccc([N+](=O)[O-])cc2)C(=O)N=C2SC=CN12	11.9%	8.5%	-11.8%	-0.2%	5.6	-77.6%
Cc1ccc(C(=O)Cc2ccccc2)c(O)c1	.	.	.	-8.5%	-3.1	-31.2%
Cc1ccc(Cn2c(/C=C/c3ccco3)nc3ccccc32)cc1	4.1%	11.2µM*	?	-9.2%	4.3	-2.3%
CC(C)(C)c1cc(Br)c(O)c(N=Nc2ccc(S(=O)(=O)N3CCOCC3)cc2)c1	4.6%	6.31µM*	?	?	13.6	23.5%
COc1cccc(NC(=S)NNC(=O)CCn2cc([N+](=O)[O-])cn2)c1	0.9%	?	-6.0%	-0.8%	?	0.8%
O=C(CSc1nnc(-c2ccc(C(F)(F)F)cn2)o1)Nc1ccccc1Cl	?	-16.8%	-13.4%	0.4%	2.1	13.1%
CCc1c(C2(O)CCCCC2)[nH]c2cnccc12	0.7%	.	.	-2.2%	0.5	0.0%
COc1cc(C(=O)OCC(=O)Nc2ccc(S(=O)(=O)N3CCCC3)cc2)cc(OC)c1OC	-5.5%	.	.	-8.7%	-19.2	-1.6%
O=C(N/N=C/c1ccc[nH]1)c1cccc([N+](=O)[O-])c1	?	7.94µM*	10µM*	0.1%	2.5	-0.1%
COc1cc2cc(CCCOC(=O)c3ccc(F)cc3)oc(=O)c2cc1OC	-6.1%	.	.	-2.2%	-7.0	?
CN(CC(=O)Nc1ccccc1Br)C(=O)c1cc([N+](=O)[O-])ccc1N1CCOCC1	2.3%	.	.	11.7%	-11.3	-3.6%
COc1ccc(OCC(=O)Nc2c(C(=O)N3CCC(N4CCCCC4)CC3)oc3ccccc23)cc1	2.2%	-0.8%	-6.8%	-16.6%	-13.3	2.7%
CN(CCn1ccnc1)Cc1cn(Cc2ccccc2)nc1-c1ccc2c(c1)OCO2	-0.3%	5.1%	-3.8%	-7.9%	-15.7	-5.5%
SMILES	Chronic BCR inh	RORgamma inh	Gal4-VP16 FLuc	SW480 rereplic	Giardia killer	MCF10A rereplic
CCN(CC)C(=S)SCc1csc(CC(=O)Nc2ccccc2C)n1	4.6%	11.2µM*	-21.8%	-2.0%	5.6	1.3%
COc1ccc(C(=O)N2CCC3(CC2)CN(C(=O)Nc2ccccc2)C3)cc1	.	-16.6%	-11.2%	.	.	.
Cc1cnn(CCC(=O)NNC(=S)Nc2ccccc2)c1	-2.7%	0.1µM*	1.12µM*	?	5.4	-19.3%
O=C(O)c1cc(=O)c2cccc(O)c2[nH]1	.	3.1%	2.6%	.	3.9	.
CCc1nnc(NC(=O)CSc2nnc(-c3ccncc3)n2C)s1	?	?	-1.8%	-1.8%	9.6	-1.5%
CCOC(=O)C1=C(CC)Nc2ccccc2N=C1NC(=O)Nc1ccc(Cl)c(Cl)c1	?	-15.0%	?	?	-3.6	6.51µM*
Cc1cc(/C=N/NC(=O)c2cccc([N+](=O)[O-])c2)c(C)n1-c1ccc(Cl)cc1Cl	-10.2%	1.78µM*	6.31µM*	2.0%[9.22 µM]	-4.4	?
CCc1ccccc1N1CC(C(=O)Nc2nccs2)CC1=O (centres undefined)	-4.9%	18.4%	-4.6%	13.2%	-16.1	-34.3%
Cc1ccc(NC(=S)N/N=C2\CC(C)(C)Oc3ccc(O)cc32)cc1	?	5.62µM*	5.01µM*	-176.1%	-21.6	20.6µM*
Oc1ccc(Br)cc1-c1cc(-c2ccc(Cl)cc2)n[nH]1	?	?	?	14.6µM*	-0.4	14.6µM*
O=C(Nc1cccc(F)c1)N1CC[C@@]2(CCCN(C(=O)c3cccc(F)c3)C2)C1	.	-7.0%	-1.8%	.	.	.
Cc1ccc(N2CC(=O)N(CC(=O)O)C2=O)cc1	?	-8.5%	5.7%	-8.3%	-9.3	-0.5%
CCc1n[nH]c(=S)n1/N=C/c1ccc2c(c1)OCO2	1.5%	11.2µM*	?	0.1%	5.9	-2.1%
Cc1ccc(C=Nc2ccccc2C(N)=O)s1	?	40.4%	?	4.61µM*	-7.7	3.66µM*
CC(C)(C)c1ccccc1NC(=O)c1ccco1	4.4%	-0.4%	8.3%	-5.5%	0.8	29.0%
CCN(CC(=O)Nc1ccccc1C(F)(F)F)C(=O)C1CCC1	-0.2%	.	.	-104.2%	-8.5	-1.2%
O=C(CSc1nnc(-c2ccccc2F)n1C1CC1)Nc1cccnc1Cl	?	?	39.8µM*	-1.4%	0.2	8.5%
C/C(=N\NC(N)=O)c1ccc(-n2ccnc2)cc1	1.9%	36.4%	-7.9%	-15.4%	11.4	-3.8%
